The campaign covered roughly 5,500 compounds. About 2,000 (36%) were called active. Another 18% or so got no clear call; they are omitted. Cut-off read from the data, not from the text of the source: active = normalized growth mostly below about 0.91 (no sharp cut-off); inconclusive = no clear call, values can overlap the other calls; inactive = mostly above about 0.92. The list shows a part of the results.
Assay: chemical genetic growth profiling, strain panel (AID 1159580);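 note: tested at 20 µM; growth read once vehicle control cultures reached saturation at 30 °C; 1 = growth at the plate median or of vehicle wells; lower values mean less growth of the strain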
Conditions: S. cerevisiae deletion strains, growth OD

Measured: normalized growth

Nc1ccc([As](=O)(O)O)cc1
inactive: locus YAL021C, strain ccr4, hits give low values 1 | locus YAL026C, strain drs2, hits give low values 1.02 | locus YAL030W, strain snc1, hits give low values 1 | locus YBL061C, strain skt5, hits give low values 1.01 | locus YBR009C, strain hhf1, hits give low values 1.02 | locus YBR023C, strain chs3, hits give low values 1.02 | locus YBR171W, strain sec66, hits give low values 0.997 | locus YBR231C, strain swc5, hits give low values 1.01 | locus YBR279W, strain paf1, hits give low values 1 | locus YCL011C, strain gbp2, hits give low values 1 | locus YCL016C, strain dcc1, hits give low values 1.01 | locus YCL061C, strain MRC1, hits give low values 1 | locus YCL069W, strain vba3, hits give low values 1.01 | locus YCR088W, strain abp1, hits give low values 1.01 | locus YDL005C, strain med2, hits give low values 0.996 | locus YDL040C, strain nat1, hits give low values 1.01 | locus YDR001C, strain nth1, hits give low values 0.992 | locus YDR069C, strain doa4, hits give low values 1.01 | locus YDR137W, strain rgp1, hits give low values 0.994 | locus YDR159W, strain sac3, hits give low values 1.02 | locus YDR195W, strain ref2 0.993 | locus YDR297W, strain sur2, hits give low values 0.999 | locus YDR334W, strain swr1, hits give low values 1.01 | locus YDR335W, strain msn5, hits give low values 0.995 | locus YDR392W, strain spt3, hits give low values 1.01 | locus YEL003W, strain gim4, hits give low values 0.996 | locus YEL037C, strain rad23, hits give low values 0.997 | locus YEL061C, strain CIN8 (second series), hits give low values 0.997 | locus YER015W, strain faa2, hits give low values 0.999 | locus YER016W, strain bim1, hits give low values 1 | locus YER111C, strain swi4, hits give low values 1 | locus YER155C, strain BEM2 (second series), hits give low values 1.03 | locus YFR010W, strain ubp6, hits give low values 1 | locus YGL167C, strain pmr1, hits give low values 0.997 | locus YGL173C, strain kem1, hits give low values 1.01 | locus YGL227W, strain vid30, hits give low values 0.998 | locus YGL240W, strain doc1, hits give low values 1.01 | locus YGL253W, strain hxk2, hits give low values 1 | locus YHR013C, strain ard1, hits give low values 1.03 | locus YHR027C, strain rpn1, hits give low values 1 | locus YHR030C, strain SLT2, hits give low values 1 | locus YHR079C, strain IRE1, hits give low values 0.984 | locus YHR142W, strain chs7, hits give low values 1.02 | locus YJL092W, strain hpr5, hits give low values 1.01 | locus YJL095W, strain BCK1 (second series), hits give low values 1 | locus YJL095W, strain BCK1, hits give low values 0.971 | locus YJL115W, strain asf1, hits give low values 1.01 | locus YJL129C, strain trk1, hits give low values 1 | locus YJL154C, strain vps35, hits give low values 1 | locus YJL164C, strain tpk1, hits give low values 1.01 | locus YJL166W, strain qcr8, hits give low values 0.998 | locus YJL187C, strain SWE1, hits give low values 1 | locus YJR066W, strain TOR1, hits give low values 0.966 | locus YKL160W, strain elf1, hits give low values 1 | locus YKR026C, strain gcn3, hits give low values 0.997 | locus YKR091W, strain srl3, hits give low values 1.01 | locus YLL001W, strain dnm1, hits give low values 1.01 | locus YLL026W, hits give low values 1.01 | locus YLL041C, strain sdh2, hits give low values 1.01 | locus YLR027C, strain aat2, hits give low values 1 | locus YLR113W, strain HOG1, hits give low values 0.965 | locus YLR221C, strain rsa3, hits give low values 1.01 | locus YLR258W, strain gsy2, hits give low values 1.01 | locus YLR262C, strain YPT6 (second series), hits give low values 1 | locus YLR320W, strain mms22, hits give low values 0.999 | locus YLR342W, strain FKS1, hits give low values 1.01 | locus YLR357W, strain rsc2, hits give low values 1.01 | locus YLR370C, strain arc18, hits give low values 1 | locus YLR384C, strain iki3, hits give low values 1 | locus YML120C, strain ndi1, hits give low values 0.997 | locus YMR058W, strain fet3, hits give low values 1 | locus YMR125W, strain sto1, hits give low values 1 | locus YMR129W, hits give low values 1 | locus YMR205C, strain PFK2, hits give low values 1.04 | locus YMR231W, strain pep5, hits give low values 1 | locus YNL071W, strain lat1, hits give low values 1 | locus YNL183C, strain NPR1, hits give low values 0.968 | locus YNL209W, strain ssb2, hits give low values 0.999 | locus YNL248C, strain rpa49, hits give low values 0.992 | locus YNL322C, strain KRE1 (second series), hits give low values 1.01 | locus YNR049C, strain mso1, hits give low values 1 | locus YOR001W, strain rrp6, hits give low values 1 | locus YOR070C, strain gyp1, hits give low values 1.01 | locus YOR080W, strain dia2, hits give low values 1.01 | locus YOR083W, strain WHI5, hits give low values 1 | locus YOR106W, strain vam3, hits give low values 1.03 | locus YOR231W, strain MKK1, hits give low values 1.01 | locus YOR265W, strain rbl2, hits give low values 0.996 | locus YOR270C, strain vph1, hits give low values 1.06 | locus YOR290C, strain snf2, hits give low values 1 | locus YPL051W, strain arl3, hits give low values 1.01 | locus YPL078C, strain atp4, hits give low values 0.996 | locus YPL106C, strain sse1, hits give low values 0.996 | locus YPL240C, strain hsp82, hits give low values 1 | locus YPL256C, strain CLN2, hits give low values 1.02

Reference: PubChem BioAssay AID1159580 (chemical genetic matrix, 2015)
